Assay outcomes from PubChem BioAssay.
JMJD2E inh – JMJD2E (human) inhibition; JMJD2E catalytic domain, FDH-coupled NADH fluorescence (FDH is formaldehyde dehydrogenase); Potency, µM (highest dose often 57.1 µM), most hits filed as inhibitors; 230,000 compounds, 1.6% hits; AID 2147; note: nearly all actives have a fitted effect of over 50% in size
Target sequence (B2RXH2 1-337 limits assumed): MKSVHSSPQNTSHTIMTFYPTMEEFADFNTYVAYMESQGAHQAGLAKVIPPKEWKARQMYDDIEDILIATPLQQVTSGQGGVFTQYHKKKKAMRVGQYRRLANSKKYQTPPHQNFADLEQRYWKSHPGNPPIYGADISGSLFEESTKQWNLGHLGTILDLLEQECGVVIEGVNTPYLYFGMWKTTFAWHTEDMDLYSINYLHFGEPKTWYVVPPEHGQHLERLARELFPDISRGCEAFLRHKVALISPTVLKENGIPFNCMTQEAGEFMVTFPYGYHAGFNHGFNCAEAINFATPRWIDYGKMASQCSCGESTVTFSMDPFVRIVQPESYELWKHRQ
HPGD block – inhibitors of human 15-hydroxyprostaglandin dehydrogenase (HPGD). P15428. Potency, µM, hits mostly inhibitors. 150,000 compounds, 4.3% hits. AID 894. purified HPGD, NADH fluorescence kinetic, PGE2 substrate
Target sequence (P15428 whole entry, looked up): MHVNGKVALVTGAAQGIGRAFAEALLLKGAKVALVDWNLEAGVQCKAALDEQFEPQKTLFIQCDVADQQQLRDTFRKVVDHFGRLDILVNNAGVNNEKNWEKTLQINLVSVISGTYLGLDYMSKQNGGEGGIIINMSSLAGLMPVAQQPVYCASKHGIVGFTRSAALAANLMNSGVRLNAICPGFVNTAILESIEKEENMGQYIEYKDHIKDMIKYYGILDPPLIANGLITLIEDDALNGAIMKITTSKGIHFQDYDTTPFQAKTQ
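NADH formation kinetics: reaction with 30 uM PGE2 and 1 mM NAD+ (final), 20 nM enzyme, Tris-HCl pH 8 with Tween 20, after 15 min compound preincubation at room temperature. Fluorescence change, last versus first of five reads.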
ALDH1A1 inh – ALDH1A1 (human) enzyme inhibition | P00352 | Purified ALDH1A1, NADH fluorescence, propionaldehyde substrate | Potency, µM (highest dose often 75.3 µM), usual class: inhibitors | 220,000 compounds, 7.3% hits | AID 1030
Lamin A splicing – LMNA splicing modulation | HeLa LMNA splicing GFP/RFP minigene ratio, 48 h | Potency, µM (series often up to 46.1 µM), most hits filed as inhibitors | 200,000 compounds, 0.01% hits | AID 1487; active = well fitted inhibition curve with a large enough effect in the signal ratio, with a control signal flat, not every such curve was filed as active; inconclusive = small, poorly fitted or top-dose-only effect, or effect the other way, or a change in a side signal; the % refers to the signal ratio
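Read-out is the ratio of GFP to DsRed2 object intensity, acquired by 488 nm laser-scanning cytometry on HeLa lamin A-EGFP minigene reporter cells. Compound incubation 48 hrs at 37 °C in Opti-MEM with 2% FBS; DMSO 0.5% final.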
HTT aggregate – mutant huntingtin aggregation inhibition; PC12 HttQ103-GFP aggregates, Acumen cytometry, 40 h; 220,000 compounds, 1.1% hits; Potency, µM (top dose mostly 46.1 µM), usual class: inhibitors; active = well fitted curve in the direction sought with a large enough effect; inconclusive = small, poorly fitted or top-dose-only effect, or another doubt; inactive = no such curve, though single readings can be large; an effect the other way counts as inactive or inconclusive; note: nearly all actives have a fitted effect of over 60% in size
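PC12/HTTQ103-GFP, ecdysone-inducible; teb 100 nM; cpd qHTS titration; GFP aggregates read on laser cytometer, Ex 488/Em 500-530 nm.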
HTT cytoprotect – Huntington cell model cytoprotection by ATP luminescence | PC12 HTT-Q103 induced, cytoprotection, ATP luminescence, 40 h | Potency, µM (highest dose often 56.4 µM), usual class: activators | 230,000 compounds, 0.14% hits | AID 1471; active = well fitted curve in the direction sought with a large enough effect; inconclusive = small, poorly fitted or top-dose-only effect, or another doubt; inactive = no such curve, though single readings can be large; an effect the other way counts as inactive or inconclusive; note: nearly all actives have a fitted effect of over 45% in size
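Quantitative HTS on tebufenozide-induced (100 nM) PC12 cells expressing HTTQ103 exon 1–GFP; compounds tested as a concentration series; survival measured via cellular ATP.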
A number is an active result; ! = not active in a repeat; [ ] = dose if it differs, or a comment. Most compounds without a hit are left out; they make up all but 9.2% or so of the library. Unless noted, calls come from the whole dose curve; as a rule, active = well fitted inhibition curve with a large enough effect (not every such curve was filed as active); inconclusive = small, poorly fitted or top-dose-only effect, or another doubt; inactive = no such curve, though single readings can be large or run the other way.

For CCC(CC)C(=O)Nc1cccc(/C(C)=N/NC(=O)c2c(Br)cnn2C)c1 the results were JMJD2E inh inactive, HPGD block inactive, ALDH1A1 inh inactive, Lamin A splicing inactive, HTT aggregate inactive and HTT cytoprotect inactive.
For O=C(Oc1c(Cl)cc(Cl)c2cccnc12)c1cccc([N+](=O)[O-])c1 the results were JMJD2E inh 14µM, HPGD block inactive, ALDH1A1 inh inactive, Lamin A splicing inconclusive, HTT aggregate 2.8µM and HTT cytoprotect inactive[10 µM].
`CC(=O)c1ccc(N2CCN(S(=O)(=O)c3ccc(-c4cnc(C5CC5)o4)cc3)CC2)cc1` gave Lamin A splicing inactive.
`Cc1nn2c([nH]c(=O)c3ccccc32)c1C=O` gave JMJD2E inh inactive, HPGD block 16µM, ALDH1A1 inh inactive, Lamin A splicing inactive, HTT aggregate inactive and HTT cytoprotect inactive.
`O=C(Nc1ccc(N2CCCC2)c(Cl)c1)c1ccc(Br)o1` gave JMJD2E inh inactive, HPGD block inactive, ALDH1A1 inh 18.9µM, Lamin A splicing inactive, HTT aggregate inconclusive and HTT cytoprotect inactive[10 µM].
Screening O=C(CN1C(=O)S/C(=C/c2cccnc2)C1=O)N1CCOCC1 returned JMJD2E inh inactive, HPGD block inactive, ALDH1A1 inh inconclusive, Lamin A splicing inconclusive, HTT aggregate inconclusive and HTT cytoprotect inactive[10 µM].
COc1ccc(-c2cc(=O)c3c(O)cc(O[C@@H]4OC(COC5OC(C)C(O)C(O)[C@@H]5O)C(O)C(O)C4O)cc3o2)cc1 (stereo partly specified) was read as JMJD2E inh inactive, HPGD block 22µM, ALDH1A1 inh inactive and HTT cytoprotect inactive.
CCOP(=O)(O)c1ccccc1OCCOCCOc1ccccc1P(=O)(O)OCC was read as JMJD2E inh inactive, HPGD block inactive, ALDH1A1 inh 3.98µM, Lamin A splicing inactive, HTT aggregate inactive and HTT cytoprotect inactive[10 µM].
Screening CCN1CCN(CCCOc2ccccc2-c2ccccc2)CC1 returned JMJD2E inh inactive and ALDH1A1 inh 11.2µM.
O=C(c1cccc(F)c1)N1CCC2(CC1)CN(C(c1ccccc1)c1ccccc1)C2 was read as HPGD block inactive, ALDH1A1 inh inconclusive and HTT cytoprotect inactive.
Screening O=S(=O)(/N=C(\Sc1ccc(Cl)cc1)c1ccccc1)c1ccccc1 returned JMJD2E inh inconclusive, HPGD block 20µM, ALDH1A1 inh inactive, Lamin A splicing inactive, HTT aggregate inactive and HTT cytoprotect inactive.
`O=C(C1=COCCO1)N1CCN(C(c2ccccc2)c2ccccc2)CC1` gave JMJD2E inh inactive, HPGD block inactive, ALDH1A1 inh 8.91µM, Lamin A splicing inactive, HTT aggregate inactive and HTT cytoprotect inactive[10 µM].
Screening CN(C)CCCCNC(=O)c1ccc(-n2c(=O)c(=O)[nH]c3ccccc32)cc1 returned HPGD block inactive and ALDH1A1 inh inactive.
`CC[N+](C)(CC)CCN1C(=O)c2ccccc2S1(=O)=O` gave HPGD block inactive, ALDH1A1 inh inactive[13.5 µM] and HTT cytoprotect inactive[10 µM].
CCOC(=O)Nc1sc2nc(C)cc(C)c2c1-n1cccc1 was read as JMJD2E inh inactive, HPGD block inactive, ALDH1A1 inh inconclusive, Lamin A splicing inactive, HTT aggregate inactive and HTT cytoprotect inactive.
For O=C(Cc1ccc2c(c1)CCCC2)Nc1ccccc1Br the results were JMJD2E inh inactive, HPGD block 25.1µM, ALDH1A1 inh inactive, Lamin A splicing inactive, HTT aggregate inactive and HTT cytoprotect inactive.
Screening C=CCn1c(CNc2ccc(C)cc2)nnc1SCC(=O)N/N=C/c1ccc(O)cc1 returned JMJD2E inh inactive, HPGD block inactive, ALDH1A1 inh 25.1µM, Lamin A splicing inactive, HTT aggregate inactive and HTT cytoprotect inactive.
For O=c1c2ccccc2nc2n1C(CBr)CN2 (stereo unspecified) the results were JMJD2E inh inactive, HTT aggregate inactive[9.22 µM] and HTT cytoprotect inactive[10 µM].
For Cc1cc(NC(=O)c2ccc3c(c2)C(=O)N(CCC(C)C)C3=O)no1 the results were JMJD2E inh inactive, HPGD block inactive, ALDH1A1 inh inconclusive, Lamin A splicing inactive, HTT aggregate inactive and HTT cytoprotect inactive.
`CCOc1ccc(OCC)c(NC(=O)C2CCN(S(=O)(=O)c3ccc4c(c3)CC(C)N4C(C)=O)CC2)c1` (stereo unspecified) gave Lamin A splicing inactive.
CCc1ccc2nc(N3CCN(C(=O)c4ccccc4)CC3)sc2c1 was read as Lamin A splicing inactive.
`O=c1[nH]c2[nH]c(=S)[nH]c(=S)c2[nH]1` gave HPGD block 3.5µM, ALDH1A1 inh inconclusive and HTT cytoprotect inactive[10 µM].
`Cc1ccc(S(=O)(=O)N2CCC(NC(=O)c3cccc(C)c3)CC2)cc1` gave JMJD2E inh inactive, ALDH1A1 inh inactive, Lamin A splicing inactive, HTT aggregate inactive[9.22 µM] and HTT cytoprotect inactive[10 µM].
`COc1ccc(NS(=O)(=O)c2ccc(NS(=O)(=O)c3ccc(SC)cc3)cc2)c(OC)c1` gave JMJD2E inh inactive, HPGD block inactive, ALDH1A1 inh inconclusive, Lamin A splicing inactive, HTT aggregate inactive and HTT cytoprotect inactive.
Screening CCOc1ccc(OCC)c(NC(=O)CSc2nc3c(c(=O)n(C)c(=O)n3C)n2C(C)C)c1 returned JMJD2E inh inactive, ALDH1A1 inh 8.91µM, Lamin A splicing inconclusive, HTT aggregate inactive and HTT cytoprotect inactive.
For Cc1ccccc1-c1ccc2ncnc(NCCN3CCOCC3)c2c1 the results were ALDH1A1 inh inconclusive, Lamin A splicing inactive and HTT cytoprotect inactive.
`COC(=O)c1c(NC(=O)Cn2cnc([N+](=O)[O-])n2)sc2c1CCC(C)C2` (stereo unspecified) gave JMJD2E inh inactive, HPGD block 11µM, ALDH1A1 inh inactive, Lamin A splicing inactive, HTT aggregate inactive and HTT cytoprotect inactive[10 µM].
For CCOC(=O)C1=C(SCC(=O)Nc2ccccc2)NC(=O)C(C#N)C12CCCCC2 (stereo unspecified) the results were JMJD2E inh inactive, HPGD block inactive, ALDH1A1 inh 12.6µM, Lamin A splicing inactive, HTT aggregate inactive and HTT cytoprotect inactive.
